Reference: PubChem BioAssay (Tox21)
Values without a mark were called inactive. Records with an inconclusive call do not appear. Where a call stands in place of a potency, no number is given. Calls of active or inactive are those of the source. Unless noted, calls come from the whole dose curve; as a rule, active = well fitted curve in the direction sought with a large enough effect in the repeat runs; inconclusive = weak or mixed curves; inactive = no such curve, though single readings can be large; an effect the other way counts as inactive or inconclusive.

Tests used:
[1] = molecular target: Estrogen receptor (Homo sapiens) (UniProt P03372); assay: qHTS assay to identify small molecule agonists of the estrogen receptor alpha (ER-alpha) signaling pathway in the presence of an antagonist (AID 1259383; calls by dose curve; note: top concentration of the series differs between compounds; nearly all actives have a fitted effect of over 15% in size)
Estrogen receptor (Homo sapiens), sequence (P03372 whole entry, looked up): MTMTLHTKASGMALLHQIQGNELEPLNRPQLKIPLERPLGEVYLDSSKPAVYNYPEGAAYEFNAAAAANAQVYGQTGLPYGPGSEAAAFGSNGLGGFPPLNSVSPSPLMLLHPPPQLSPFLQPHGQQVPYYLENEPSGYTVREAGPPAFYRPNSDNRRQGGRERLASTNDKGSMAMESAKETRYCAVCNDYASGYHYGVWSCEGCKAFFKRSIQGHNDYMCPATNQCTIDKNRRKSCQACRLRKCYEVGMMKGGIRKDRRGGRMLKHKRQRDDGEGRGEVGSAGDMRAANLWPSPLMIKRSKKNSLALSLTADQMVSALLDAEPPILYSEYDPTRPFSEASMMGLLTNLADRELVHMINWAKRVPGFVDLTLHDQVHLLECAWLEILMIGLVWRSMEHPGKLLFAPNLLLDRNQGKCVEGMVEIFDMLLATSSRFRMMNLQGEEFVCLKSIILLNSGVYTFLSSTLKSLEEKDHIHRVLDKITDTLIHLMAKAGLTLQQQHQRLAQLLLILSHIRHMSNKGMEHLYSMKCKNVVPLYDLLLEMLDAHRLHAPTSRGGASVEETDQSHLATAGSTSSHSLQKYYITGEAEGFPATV
Summary of the method: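 Using VM7Luc4E2 cells seeded 24hr before treatment, antagonist ICI-182,780 (10.0nM final) was added, followed by compounds at 15 concentrations. Plates incubated 22hr; ONE-Glo luminescence quantified reporter activity.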

[2] = qHTS assay to identify small molecule agonists or antagonists of the thyroid stimulating hormone receptor (TSHR) signaling pathway - wild type cell line counter screen (AID 1259384; calls by dose curve)
Summary of the method: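 Wild-type HEK293 cells were plated 18 h at 37 C/5% CO2, pin-dosed with compound plus Ro20-1724 medium, held 30 min at room temperature, then given cAMP-d2 and anti-cAMP-cryptate; fluorescence was read after 1 h. Fifteen concentrations, triplicate.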

[3] = molecular target: Thyrotropin receptor (Homo sapiens) (UniProt P16473); assay: qHTS assay to identify small molecule antagonists of the thyroid stimulating hormone receptor (TSHR) signaling pathway (AID 1259385; calls by dose curve; note: nearly all actives have a fitted effect of over 20% in size)
Thyrotropin receptor (Homo sapiens), sequence (P16473 whole entry, looked up): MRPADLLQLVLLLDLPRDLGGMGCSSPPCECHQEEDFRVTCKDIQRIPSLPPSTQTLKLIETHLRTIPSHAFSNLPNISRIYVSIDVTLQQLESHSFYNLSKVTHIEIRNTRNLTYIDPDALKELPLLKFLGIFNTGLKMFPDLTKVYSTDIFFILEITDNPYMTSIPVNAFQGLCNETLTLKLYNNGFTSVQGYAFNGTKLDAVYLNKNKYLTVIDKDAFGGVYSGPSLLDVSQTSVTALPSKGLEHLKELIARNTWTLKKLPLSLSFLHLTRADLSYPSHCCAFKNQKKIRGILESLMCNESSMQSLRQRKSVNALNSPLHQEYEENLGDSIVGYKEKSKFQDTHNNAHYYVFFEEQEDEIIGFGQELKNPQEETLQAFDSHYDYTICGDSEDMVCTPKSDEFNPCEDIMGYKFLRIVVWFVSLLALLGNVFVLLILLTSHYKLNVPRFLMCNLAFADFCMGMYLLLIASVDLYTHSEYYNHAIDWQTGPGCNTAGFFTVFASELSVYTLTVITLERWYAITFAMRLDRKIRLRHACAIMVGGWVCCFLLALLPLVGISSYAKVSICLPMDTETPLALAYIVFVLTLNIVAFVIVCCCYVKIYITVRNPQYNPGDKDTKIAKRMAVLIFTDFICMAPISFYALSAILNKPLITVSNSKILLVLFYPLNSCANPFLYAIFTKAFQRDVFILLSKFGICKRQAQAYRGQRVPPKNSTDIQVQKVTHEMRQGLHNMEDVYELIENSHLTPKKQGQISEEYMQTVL
Summary of the method: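 TSHR-HEK293 cells were plated and held 18 h at 37C/5% CO2, then given compound plus Ro20-1724 and stimulated with TSH at 1.5 ng/mL final. After 30 min at room temperature, cAMP was detected with cAMP-d2/anti-cAMP-cryptate (1 h) by fluorescence.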

[4] = qHTS assay to identify small molecule agonists of the estrogen receptor alpha (ER-alpha) signaling pathway in the presence of an antagonist - cell viability counter screen (AID 1259386);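 note: series mostly up to about 92 µM; cells exposed to compounds for 22 h at 37 °C before the viability read; nearly all actives have a fitted effect of over 30% in size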
Summary of the method: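 ICI-182,780 at 10.0nM final accompanies the compound titration (15 concentrations, 22hr, 37C) on VM7Luc4E2 cells. The CellTiter-Fluor fluorescence readout runs in the same wells as the luciferase assay.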

[5] = molecular target: Progesterone receptor (Homo sapiens) (UniProt P06401); assay: qHTS assay to identify small molecule agonists of the progesterone receptor (PR) signaling pathway (AID 1346784; calls by dose curve; note: nearly all actives have a fitted effect of over 30% in size)
Progesterone receptor (Homo sapiens), sequence (P06401 whole entry, looked up): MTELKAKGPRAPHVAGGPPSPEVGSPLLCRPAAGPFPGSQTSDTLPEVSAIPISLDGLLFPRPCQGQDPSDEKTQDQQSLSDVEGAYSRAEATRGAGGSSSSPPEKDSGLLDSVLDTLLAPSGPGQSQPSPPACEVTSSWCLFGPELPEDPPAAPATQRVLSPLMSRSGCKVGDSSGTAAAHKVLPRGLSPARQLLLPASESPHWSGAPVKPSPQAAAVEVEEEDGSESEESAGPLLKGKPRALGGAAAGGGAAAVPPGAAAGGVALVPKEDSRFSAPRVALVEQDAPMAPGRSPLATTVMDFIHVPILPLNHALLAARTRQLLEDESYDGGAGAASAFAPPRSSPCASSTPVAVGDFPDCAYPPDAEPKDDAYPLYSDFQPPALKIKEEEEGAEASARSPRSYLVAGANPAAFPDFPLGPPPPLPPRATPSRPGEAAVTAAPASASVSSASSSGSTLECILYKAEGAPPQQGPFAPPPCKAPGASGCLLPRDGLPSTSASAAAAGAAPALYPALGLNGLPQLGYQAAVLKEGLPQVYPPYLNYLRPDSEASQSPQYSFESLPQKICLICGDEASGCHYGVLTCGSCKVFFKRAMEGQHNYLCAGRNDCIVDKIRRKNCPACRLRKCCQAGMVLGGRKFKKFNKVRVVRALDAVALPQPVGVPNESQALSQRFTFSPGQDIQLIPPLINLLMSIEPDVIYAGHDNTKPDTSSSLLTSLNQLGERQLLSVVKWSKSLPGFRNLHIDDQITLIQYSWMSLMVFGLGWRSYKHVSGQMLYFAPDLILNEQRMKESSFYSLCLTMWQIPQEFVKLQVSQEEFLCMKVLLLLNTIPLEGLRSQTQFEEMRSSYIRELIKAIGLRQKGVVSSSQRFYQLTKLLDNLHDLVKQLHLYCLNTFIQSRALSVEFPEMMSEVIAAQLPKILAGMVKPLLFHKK
Summary of the method: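 Reporter assay, GripTite PR-UAS-bla HEK 293T cells: 16 hr exposure to DMSO-dissolved compounds at 37C, 5% CO2, in steroid-depleted (2% charcoal-stripped FBS) medium; beta-lactamase measured by FRET fluorescence.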

[6] = molecular target: Progesterone receptor (Homo sapiens) (UniProt P06401); assay: qHTS assay to identify small molecule antagonists of the progesterone receptor (PR) signaling pathway (AID 1346795; active = well fitted inhibition curve with a large enough effect in the signal ratio in the repeat runs, not every such curve was filed as active; the % refers to the signal ratio; note: potency is the fitted concentration of half-maximal effect)
Summary of the method: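 Stimulus R5020 at 1 nM final; cells HEK293T PR-UAS-bla; medium with 2% charcoal-stripped FBS; compound exposure 16 hr at 37C, 5% CO2; detection by FRET beta-lactamase substrate, 2 hr, room temperature.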

[7] = qHTS assay to identify small molecule agonists of the progesterone receptor (PR) signaling pathway - cell viability counter screen (AID 1346799; calls by dose curve; note: nearly all actives have a fitted effect of over 45% in size)
Summary of the method: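 Multiplexed viability read: CellTiter-Glo luminescence, 30 min RT, following LiveBLAzer FRET measurement on PR-UAS-bla HEK293T cells exposed to compounds 16 hr.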

[8] = qHTS assay to identify small molecule antagonists of the TGF-beta/Smad signaling pathway - cell viability counter screen (AID 1346824); note: nearly all actives have a fitted effect of over 50% in size
Summary of the method: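 SBE-bla HEK 293T cells were plated overnight at 37 C, then given compounds in DMSO plus TGF-beta1 (added as 0.25 ng/mL solution) for 5 hr. After the bla read, CellTiter-Glo was added to the same wells and luminescence read after 30 min at room temperature.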

[9] = qHTS assay to identify small molecule agonists of the TGF-beta/Smad signaling pathway - cell viability counter screen (AID 1346829); note: top concentration of the series differs between compounds; nearly all actives have a fitted effect of over 45% in size
Summary of the method: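 Cytotoxicity counter screen: CellTiter-Glo luminescence (30 min, room temperature) measured in the SBE-bla HEK 293T reporter wells after 5 hr compound treatment at 37 C and the 2 hr substrate step.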

[10] = Human pregnane X receptor (PXR) small molecule agonists, qHTS cell viability counter screen (AID 1346977); note: nearly all actives have a fitted effect of over 50% in size
Summary of the method: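 In each well, the PXR reporter HepG2 line was checked for viability: CellTiter-Fluor reagent added 23hr post-dosing, fluorescence read after 1hr incubation at 37C.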

[11] = Caspase-3/7 induction in HepG2 cells by small molecules, qHTS assay (AID 1346978); note: nearly all actives have a fitted effect of over 15% in size
Summary of the method: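 Wild-type HepG2 cells (2,000/well) were settled 5 h at 37 C, 5% CO2, then exposed to compounds in DMSO for 17 h. Caspase-3/7 activity was read by luminescence 30 min after adding Caspase-Glo 3/7 reagent at room temperature.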

[12] = Caspase-3/7 induction in CHO-K1 cells by small molecules, qHTS assay (AID 1346980); note: nearly all actives have a fitted effect of over 15% in size
Summary of the method: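 Wild-type cells were seeded at 1,500 per well and settled 5 hr at 37 C, 5% CO2, then exposed to DMSO-dissolved compounds for 17 hr. Caspase-Glo 3/7 reagent was added, and luminescence was read after 30min at room temperature.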

[13] = Caspase-3/7 induction in HepG2 cells by small molecules, qHTS cell viability counter screen (AID 1346981); note: series mostly up to about 92 µM; nearly all actives have a fitted effect of over 30% in size
Summary of the method: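 Multiplexed with the caspase-3/7 assay: HepG2 cells, 16 hr compound treatment, CellTiter-Fluor viability detection by fluorescence.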

[14] = molecular target: Thyrotropin-releasing hormone receptor (Homo sapiens) (UniProt P34981); assay: qHTS assay to identify small molecule antagonists of the thyrotropin-releasing hormone receptor (TRHR) signaling pathway (AID 1346877; active = well fitted inhibition curve with a large enough effect in the repeat runs, not every such curve was filed as active; note: series mostly up to about 51 µM)
Thyrotropin-releasing hormone receptor (Homo sapiens), sequence (P34981 whole entry, looked up): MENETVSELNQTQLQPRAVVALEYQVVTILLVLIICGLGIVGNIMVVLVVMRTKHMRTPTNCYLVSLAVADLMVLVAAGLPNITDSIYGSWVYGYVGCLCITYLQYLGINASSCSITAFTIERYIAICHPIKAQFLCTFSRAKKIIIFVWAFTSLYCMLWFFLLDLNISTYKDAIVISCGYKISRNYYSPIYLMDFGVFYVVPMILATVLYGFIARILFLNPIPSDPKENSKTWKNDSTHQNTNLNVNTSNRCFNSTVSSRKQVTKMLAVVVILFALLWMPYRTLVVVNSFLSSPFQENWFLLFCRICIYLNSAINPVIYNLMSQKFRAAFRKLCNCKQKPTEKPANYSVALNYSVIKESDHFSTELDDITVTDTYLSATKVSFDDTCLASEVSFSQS
Summary of the method: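 Screening used HEK293 cells engineered with TRHR, with a brief 5 min room-temperature compound exposure preceding addition of TRH to 1 nM. The read-out was kinetic calcium-dye fluorescence, concentration-response from 15 doses in triplicate.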

[15] = molecular target: Thyrotropin-releasing hormone receptor (Homo sapiens) (UniProt P34981); assay: qHTS assay to identify small molecule agonists of the thyrotropin-releasing hormone receptor (TRHR) signaling pathway (AID 1346891; calls by dose curve; note: series mostly up to about 58 µM)
Summary of the method: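 Readout was intracellular calcium fluorescence in TRHR-Hek293 cells. Cells were incubated 18 h, dye-loaded 2 h at 37 °C, and treated with compound in agonist mode.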

[16] = Caspase-3/7 induction in CHO-K1 cells by small molecules, qHTS cell viability counter screen (AID 1346979); note: nearly all actives have a fitted effect of over 35% in size
Summary of the method: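 Following a 5hr settling period, CHO-K1 cells at 1,500 per well received DMSO-dissolved compounds. Cell viability was quantified 16hr later by CellTiter-Fluor fluorescence, measured after 1hr with reagent at 37C.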

[17] = molecular target: Nuclear receptor subfamily 1 group I member 2 (Homo sapiens) (UniProt O75469); assay: Human pregnane X receptor (PXR) small molecule agonists, qHTS assay (AID 1346982); note: nearly all actives have a fitted effect of over 35% in size; note: potency is the fitted concentration of half-maximal effect
Nuclear receptor subfamily 1 group I member 2 (Homo sapiens), sequence (O75469 whole entry, looked up): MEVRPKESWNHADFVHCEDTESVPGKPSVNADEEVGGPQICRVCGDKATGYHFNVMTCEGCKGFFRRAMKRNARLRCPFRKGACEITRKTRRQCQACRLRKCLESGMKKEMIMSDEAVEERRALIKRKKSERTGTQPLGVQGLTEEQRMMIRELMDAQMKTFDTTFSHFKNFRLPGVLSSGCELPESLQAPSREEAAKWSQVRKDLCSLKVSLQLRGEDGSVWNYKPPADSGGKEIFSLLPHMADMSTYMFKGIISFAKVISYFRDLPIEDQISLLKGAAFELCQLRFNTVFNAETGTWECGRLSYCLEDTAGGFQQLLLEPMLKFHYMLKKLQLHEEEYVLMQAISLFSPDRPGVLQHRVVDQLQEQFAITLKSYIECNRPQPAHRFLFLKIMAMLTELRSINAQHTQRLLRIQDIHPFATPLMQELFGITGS
Summary of the method: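 We seeded PXR-Luc HepG2 cells in assay medium containing 5% charcoal-stripped FBS, added compounds 5 hr later, incubated 24 hr, and read luminescence with ONE-Glo reagent.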

[18] = qHTS assay to identify small molecule agonists of the TGF-beta/Smad signaling pathway (AID 1346859; active = well fitted activation curve with a large enough effect in the signal ratio in the repeat runs, not every such curve was filed as active; the % refers to the signal ratio; note: series mostly up to about 77 µM)
Summary of the method: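 Screening used HEK 293T SBE-bla cells at 4,000/well. Test agents: 5 hr, 37 C. Detection: FRET substrate, 2 hr RT, then excitation 405 nm with emissions at 460 and 530 nm.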

[19] = qHTS assay to identify small molecule antagonists of the progesterone receptor (PR) signaling pathway - cell viability counter screen (AID 1346798); note: series mostly up to about 92 µM; nearly all actives have a fitted effect of over 50% in size
Summary of the method: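 In the same plates used for the beta-lactamase readout, cell viability of compound- and R5020-treated PR-UAS-bla HEK293T cells (16 hr, 37C) was assessed by CellTiter-Glo luminescence.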

| Compound | outcome [1] | outcome [2] | outcome [3] | Potency [4] | Potency [5] | Potency [6] | Potency [7] | outcome [8] | outcome [9] | Potency [10] | outcome [11] | outcome [12] | Potency [13] | outcome [14] | outcome [15] | Potency [16] | Potency [17] | outcome [18] | Potency [19] |
| --- | --- | --- | --- | --- | --- | --- | --- | --- | --- | --- | --- | --- | --- | --- | --- | --- | --- | --- | --- |
| CC(C)(c1ccc(Oc2ccc3c(c2)C(=O)OC3=O)cc1)c1ccc(Oc2ccc3c(c2)C(=O)OC3=O)cc1 | inactive | inactive | inactive | inactive | inactive | inactive | inactive | inactive | inactive | inactive | inactive | inactive | inactive | – | – | – | – | – | – |
| CCC(O)C(C)(C)C (stereo not given) | inactive | inactive | inactive | inactive | inactive | inactive | inactive | inactive | inactive | inactive | inactive | – | inactive | inactive | inactive | inactive | inactive | – | – |
| CCCCCCCCCCC | inactive | inactive | inactive | inactive | inactive | inactive | – | inactive | inactive | inactive | inactive | inactive | – | – | – | inactive | inactive | inactive | – |
| COC(/C=C(\C)CCC=C(C)C)OC | inactive | inactive | inactive | inactive | – | inactive | – | inactive | inactive | inactive | inactive | inactive | inactive | – | – | – | inactive | inactive | – |
| CCN(CCC#N)c1ccccc1 | inactive | inactive | inactive | inactive | inactive | – | inactive | inactive | inactive | inactive | inactive | inactive | – | – | – | – | inactive | inactive | – |
| CCC(C)(C)C1CCC(=O)CC1 | inactive | inactive | inactive | inactive | inactive | inactive | inactive | inactive | inactive | inactive | inactive | inactive | – | – | – | – | inactive | inactive | – |
| Nc1nc(=O)n([C@@H]2O[C@H](CO)[C@@H](O)[C@@H]2F)cc1I | inactive | inactive | inactive | inactive | inactive | inactive | inactive | inactive | inactive | inactive | inactive | inactive | inactive | inactive | inactive | inactive | inactive | inactive | – |
| OCCCCCCCl | inactive | inactive | inactive | inactive | inactive | inactive | inactive | inactive | inactive | inactive | inactive | inactive | inactive | inactive | inactive | inactive | inactive | – | – |
| Oc1ccccc1Cc1ccccc1O | inactive | inactive | inactive | inactive | – | 27.3 µM (active) | – | inactive | inactive | inactive | inactive | – | inactive | inactive | inactive | inactive | 61.1 µM (active) | inactive | – |
| CNC(=O)C(c1ccccc1)c1ccccc1 | inactive | inactive | inactive | inactive | inactive | – | inactive | – | inactive | inactive | inactive | inactive | – | – | – | inactive | inactive | inactive | – |
| C[N+](C)(C)CC(O)CCl (stereo not given) | inactive | inactive | inactive | inactive | inactive | inactive | inactive | inactive | inactive | inactive | inactive | inactive | inactive | – | – | inactive | inactive | inactive | – |
| CCOC(=O)C(=O)c1csc(NC=O)n1 | inactive | inactive | inactive | inactive | – | – | inactive | inactive | inactive | inactive | inactive | – | inactive | inactive | inactive | – | inactive | inactive | – |
| Cc1nc(C)nc(N2C[C@@H](C)N(c3ccnc([C@@H](C)O)n3)[C@@H](C)C2)n1 | inactive | inactive | inactive | inactive | inactive | – | inactive | inactive | inactive | inactive | inactive | inactive | inactive | – | – | inactive | inactive | inactive | inactive |
| CC(Cl)COP(=O)(OCC(C)Cl)OCC(C)Cl (stereo not given) | inactive | inactive | inactive | inactive | inactive | – | inactive | inactive | inactive | inactive | inactive | inactive | inactive | inactive | inactive | inactive | 13.6 µM (active) | inactive | inactive |
